# TRHR agonist: TRH receptor (human) agonism | AID 493084 | activation, % at 2 µM | actives 0.18% (n = 360,000) | P34981 | TRHR cells, calcium flux fluo-8, FDSS agonist mode
# Target sequence (P34981 whole entry, looked up): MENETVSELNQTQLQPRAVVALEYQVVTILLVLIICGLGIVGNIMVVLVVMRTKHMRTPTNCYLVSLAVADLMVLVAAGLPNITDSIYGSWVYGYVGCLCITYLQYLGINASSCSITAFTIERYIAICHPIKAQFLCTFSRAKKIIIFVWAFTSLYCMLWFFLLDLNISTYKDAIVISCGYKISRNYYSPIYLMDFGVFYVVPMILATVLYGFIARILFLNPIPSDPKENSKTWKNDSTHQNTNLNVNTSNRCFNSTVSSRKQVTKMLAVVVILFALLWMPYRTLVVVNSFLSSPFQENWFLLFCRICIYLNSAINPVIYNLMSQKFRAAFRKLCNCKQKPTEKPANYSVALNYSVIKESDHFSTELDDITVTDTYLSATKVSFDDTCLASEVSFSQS
#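 In this calcium-flux screen, cells bearing human TRHR are dye-loaded with fluo-8, baselined for 10 cycles, then exposed to library compounds; positive kinetic calcium responses during the agonist phase mark hits, with TRH as control.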
# D1 antagonist: antagonists of human D1 dopamine receptor; P21728; HEK293 TREx D1 cells, calcium flux, dopamine EC80; active compounds read low; activity change, negative = inhibition, % at 10 µM; actives 3.2% (n = 360,000); in the data active means activity change below about -30%
#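 Compound effects on dopamine-evoked calcium signalling were measured in tetracycline-induced HEK293 Trex D1 cells. Dopamine at EC80 followed a 180 s compound pre-read, and fluorescence was tracked kinetically for 180 s more.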
# D1 agonist: agonists of human D1 dopamine receptor; AID 504660; HEK293 T-REx D1 cells, calcium flux, agonist mode; activation, % at 2 µM; actives 1% (n = 360,000)
#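 Inducible HEK293 T-REx D1 cells, force-coupled to calcium signalling, were plated at 4000 cells/well with tetracycline and held overnight at 30 C. After no-wash calcium dye loading, compound-evoked calcium rise over 180 s flagged agonists.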
# TRHR PAM: allosteric enhancers of human TRH receptor | AID 493056 | actives 0.66% (n = 360,000) | enhancement, % at 2 µM | P34981 | TRHR cells, fluo-8 calcium fluorescence, EC20 TRH enhancement; in the data active means enhancement above about 30%
#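 TRHR-expressing cells loaded with fluo-8 calcium dye were read kinetically (ex 480/em 530) during compound addition, then stimulated with an EC20 of TRH (10 nM final). Enhancement of the Gq-mediated intracellular calcium response was scored.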
# D1 potentiator: enhances dopamine response at the human D1 receptor | P21728 | HEK293 TREx D1 cells, calcium flux, dopamine EC20 potentiation | potentiation, % at 10 µM | actives 0.036% (n = 360,000) | AID 504651; in the data active means potentiation above about 30%
# Hits are given with their value; n = inactive; x = no result given; ! = not active in a repeat. The list is not random: actives were taken first. Their share in the collection is about 4.6%. Unless noted, no stated cut-off is given here; in the data, active means activation above about 30%; inactive means the rest.
SMILES,TRHR agonist,D1 antagonist,D1 agonist,TRHR PAM,D1 potentiator
CN(C)c1nc(NCc2ccccc2)nc(N/N=C/c2ccccc2F)n1,n,n,n,n,n
CCOc1cc(C)c(Cl)cc1S(=O)(=O)N1CCCC1,n,n,n,n,n
CCOC(=O)c1ccc(NC(=O)Cn2nc(C)c3ccccc3c2=O)cc1,n,n,n,30,40
CN(CC(=O)Nc1ccc(F)cc1)C(=O)CSc1nc2ncc(Cl)cc2[nH]1,n,n,n,n,n
CC(C)NC(=O)Cn1c(=O)cnc2ccccc21,n,-55,n,n,n
CC(C)(C)n1nc2c(c1NC(=O)Cc1ccc([N+](=O)[O-])cc1)CS(=O)(=O)C2,n,n,n,n,n
COc1ccc(/C=N/NC(=O)c2cc(OC)c(OC)c(OC)c2)cc1CN1CCc2cc(OC)c(OC)cc2C1C (stereo not given),n,n,n,n,n
O=C(COC(=O)Cc1ccc(S(=O)(=O)N2CCOCC2)s1)NCc1ccccc1,n,-48.3,n,n,n
O=C1NC(=O)/C(=C\c2ccc(Oc3cnccn3)cc2)S1,n,n,n,n,n
O=C1C2CCCCN2C(=O)N1CCN1CCN(c2ccc([N+](=O)[O-])cc2)CC1 (stereo not given),n,-33,n,n,n
CC1CCN(CCNC(=O)c2ccc3c(=O)n(Cc4ccc(Cl)cc4)c(=S)[nH]c3c2)CC1,n,-51,88,n,n
Cc1ccc(N2C(=O)c3ccc(C(=O)N4CCN(Cc5ccccc5)CC4)cc3C2=O)cc1,n,-48,58,n,n
Cc1ccccc1NC(=O)c1ccc(N(Cc2ccccc2)S(C)(=O)=O)cc1,n,n,n,36,n
COc1ccccc1-c1nnc(NC(=O)Cc2ccccc2)o1,n,n,n,n,n
COc1ccc(C(CNC(=O)CNC(=O)c2ccccc2Cl)N2CCCC2)cc1 (stereo not given),n,n,n,n,n
O=C(Nc1nc2ccc(S(=O)(=O)N3CCCC3)cc2s1)c1cccc(F)c1,n,n,n,n,n
COc1ccc(CCNC(=O)CCc2c(C)nc3cc(-c4cccc(F)c4)nn3c2C)cc1OC,n,-33.7,n,n,n
CCCn1c2ccccc2c2cnn(CC(=O)NCC3CCN(Cc4ccccc4C)CC3)c(=O)c21,n,n,n,n,n
CCN(c1ccccc1)S(=O)(=O)c1ccc(NCC2COc3ccccc3O2)nc1 (stereo not given),n,n,n,n,n
CCN(C(=O)CSc1nc2ccccc2n1CC(=O)NCc1ccc(OC)cc1)c1ccccc1,n,n,35,n,n
Cc1cccc(-c2cc(C(=O)Nc3ccncc3)c3ccccc3n2)c1,n,-41,n,n,n
COc1ccc(C(=O)C2CCCN(Cc3c(F)ccc(F)c3F)C2)c(OC)c1 (stereo not given),n,n,n,n,n
COc1ccc(-c2noc(CSc3nnc(C)n3-c3cccc(C)c3)n2)cc1,n,-34.3,n,n,n
O=C(Nc1ccc(Nc2ccccc2)cc1)c1c(F)c(F)c(F)c(F)c1F,n,-30.6,n,n,n
Cn1nnnc1CCOCCc1nnnn1C,n,n,n,n,n
SMILES,TRHR agonist,D1 antagonist,D1 agonist,TRHR PAM,D1 potentiator
O=C(CN1CCC(Cc2ccccc2)CC1)NCCc1ccc(F)cc1,n,n,n,n,n
COc1ccc(OCCSc2nc(C)c(Cc3ccccc3)c(=O)[nH]2)cc1,n,-38.8!,n,n,n
O=C1CCCC2=C1C(c1ccc(O)c(O)c1)c1c(ccc3ncccc13)N2 (stereo not given),n,n,n,n,n
CN(C)CCNC(=O)Cn1c(=O)c2cccn2c2ccc(F)cc21,n,n,37!,n,n
C#Cc1cccc(NC(=O)c2ccc3c(c2)C(=O)N(Cc2cccnc2)C3=O)c1,n,n,n,n,n
COc1cccc(CN2CCNC(=O)C2CC(=O)NCCn2cccn2)c1OC (stereo not given),n,n,n,n,n
Cc1cc(C)nc(OC(=O)c2c(Cl)cc(Cl)cc2Cl)n1,n,n,n,30.2,n
O=C(CSc1ncnc2c1sc1ccccc12)Nc1ccc(Br)cc1,n,n,n,n,n
CN1CCN(CCC(=O)Nc2ccccc2)CC1,n,-35.7,n,n,n
Cc1ccc(Cn2c(=O)n(CCc3ccccc3)c(=O)c3sc4ccccc4c32)cc1,n,n,n,n,n
COc1ccc(C(Nc2ccccn2)c2ccc3ccc(C)nc3c2O)cc1C (stereo not given),n,n,n,n,n
CCOc1ccccc1NC(=O)c1nnn(-c2ccc3c(c2)OCCO3)c1N,n,n,n,n,n
CC1CCN(S(=O)(=O)c2ccc3c(c2)CCN3C(=O)Nc2ccc(Br)cc2F)CC1,n,n,n,n,n
CCc1nc(-c2ccccc2)cc(=O)[nH]1,n,n,n,n,n
CCN(CC)c1ccc2cc(C(=O)NCc3ccc(F)cc3)c(=N)oc2c1,34,n,170,n,n
CC(C)N1CCc2c(sc(NC(=O)c3ccco3)c2C(N)=O)C1,n,n,n,n,n
CN1CCN(S(=O)(=O)c2ccc(NC(=O)Nc3cccc(Cl)c3)cc2)CC1,n,-48,n,n,n
COc1ccc(C2=C(N3CCN(c4cc(Cl)ccc4C)CC3)c3ccccc3C2=O)cc1,n,n,n,n,n
COc1ccccc1/C=C/C=C1\Oc2c(ccc(O)c2CN2CCN(CCO)CC2)C1=O,n,-31,114,n,n
Cc1noc(C)c1COc1ccc(C(=O)N2CCN(c3ccccc3O)CC2)cc1,n,n,n,n,n
Cc1ccc(NC(=O)Nc2cc(S(C)(=O)=O)ccc2Cl)cc1,n,-38.2,n,n,n
Cc1csc2c(N3CCN(S(=O)(=O)c4ccc(Cl)cc4)CC3)ncnc12,n,-35,n,n,n
CC(C)(C)c1cc(/C=N/NC(=O)Cc2nc3ccccc3[nH]2)cc(C(C)(C)C)c1O,n,-35,n,n,n
CCOC(=O)N1CCC(Nc2c(-c3ccc(C)c(C)c3)c(=O)c2=O)CC1,n,n,n,n,n
Cc1onc(-c2ccccc2)c1C(=O)NNC(=S)NC(=O)/C=C/c1ccccc1,n,n,34,n,n
SMILES,TRHR agonist,D1 antagonist,D1 agonist,TRHR PAM,D1 potentiator
CCCc1nc2ccccc2n1CCOC,n,n,n,n,n
NCCCC[C@@H]1NC(=O)[C@H](CCC(=O)O)NC(=O)c2cc([N+](=O)[O-])cc(I)c2SC[C@@H](C(=O)NCC(N)=O)NC1=O,n,-44,n,n,n
O=C(c1ccc(F)cc1)N1CCN(c2ccccn2)CC1,n,n,n,30,n
CCC(=O)N1CCN(c2ccc(NC(=O)COc3ccccc3[N+](=O)[O-])cc2)CC1,n,n,31,n,n
CCCN1C2CCCC1CC(NC(=O)c1ccccc1OC)C2 (stereo not given),n,n,n,n,n
CCN(CC)c1ccc2c(c1)OC(N)=C(C#N)C2c1cccnc1 (stereo not given),n,n,86,n,n
CN1CCN(c2ccc(NC(=O)c3ccco3)cc2Cl)CC1,n,-38,n,n,n

# High-throughput results deposited in PubChem by National Center for Advancing Translational Sciences (NCATS).
